About 83,000 compounds went through this panel and 20% of them were active in at least one assay; those are over-represented in the sample as a whole.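 Results are percent growth after 48 hours of single-concentration exposure. 100 means growth as in untreated cells, lower positive values show inhibition; negative values down to -100 show cell death.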 The source made the active and inactive calls. How the source made its calls: active means growth percent below 10; inactive means the rest.
Key:
Assay in all cases: NCI-60 one-dose screen, 48 h (100 = growth as untreated, 0 = no growth, -100 = all killed)
Details in all cases: 10 µM unless noted
HCT-15 colon = tested on: HCT-15 colon
HT29 colon = tested on: HT29 colon
SNB-75 CNS = tested on: SNB-75 CNS
SNB-19 CNS = tested on: SNB-19 CNS
U251 CNS = tested on: U251 CNS
PC-3 prostate = tested on: PC-3 prostate
UACC-62 melanoma = tested on: UACC-62 melanoma
LOX IMVI melanoma = tested on: LOX IMVI melanoma
SK-MEL-28 melanoma = tested on: SK-MEL-28 melanoma
SK-MEL-2 melanoma = tested on: SK-MEL-2 melanoma
EKVX NSCLC = tested on: EKVX NSCLC
SN12C renal = tested on: SN12C renal
UO-31 renal = tested on: UO-31 renal
TK-10 renal = tested on: TK-10 renal
ACHN renal = tested on: ACHN renal
CAKI-1 renal = tested on: CAKI-1 renal
A498 renal = tested on: A498 renal
CCRF-CEM leukemia = tested on: CCRF-CEM leukemia
MOLT-4 leukemia = tested on: MOLT-4 leukemia

Measured: growth

CN1CCN(CCCOc2cccc3nc(Nc4cc(Cl)cc(Cl)c4)ccc23)CC1
inactive: SNB-75 CNS 36.4% | SK-MEL-2 melanoma 86.9% | EKVX NSCLC 26.6% | SN12C renal 36.1% | TK-10 renal 71.9% | CAKI-1 renal 30.7% | A498 renal 23.8%
active: HCT-15 colon -73.6% | HT29 colon -80.1% | SNB-19 CNS 7.72% | U251 CNS -1.53% | PC-3 prostate 3.25% | UACC-62 melanoma -57.7% | LOX IMVI melanoma -92.9% | SK-MEL-28 melanoma -51.2% | UO-31 renal -15.8% | ACHN renal -5.36% | CCRF-CEM leukemia -40.7% | MOLT-4 leukemia -47.7%

O=C1c2cc3c(cc2-c2c1c1ccc(F)cc1c(=O)n2C[C@H](O)[C@H](O)[C@H](O)CO)OCO3
active: HCT-15 colon 0.724% | HT29 colon -4.15% | SNB-75 CNS -36.9% | SNB-19 CNS 2.14% | U251 CNS -22.4% | PC-3 prostate 6.99% | UACC-62 melanoma -70.4% | LOX IMVI melanoma -33.5% | SK-MEL-28 melanoma -30.6% | SK-MEL-2 melanoma -33.4% | EKVX NSCLC 5.59% | SN12C renal -18% | UO-31 renal -55.2% | TK-10 renal -25.7% | ACHN renal -53.8% | CAKI-1 renal -20.6% | A498 renal -85.7% | CCRF-CEM leukemia 2.16% | MOLT-4 leukemia -12.3%

COc1cc2c(cc1-c1c(C)noc1C)ncc1nc(C3CCCCC3)n([C@H](C)COC(F)F)c12
active: A498 renal -13.1%
inactive: HCT-15 colon 15.1% | HT29 colon 19.3% | SNB-75 CNS 41% | SNB-19 CNS 45.4% | U251 CNS 45.7% | PC-3 prostate 35% | UACC-62 melanoma 22.8% | LOX IMVI melanoma 11% | SK-MEL-28 melanoma 49.9% | SK-MEL-2 melanoma 69% | EKVX NSCLC 44.3% | SN12C renal 58.4% | UO-31 renal 13.6% | TK-10 renal 33.2% | ACHN renal 33.1% | CAKI-1 renal 29.2% | CCRF-CEM leukemia 44.9% | MOLT-4 leukemia 47.6%

CC[C@]1(O)C[C@@H]2CN(CCc3c([nH]c4ccccc34)[C@@](C(=O)OC)(c3cc4c(cc3OC)N(C)[C@H]3[C@@](O)(C(N)=O)[C@H](O)[C@]5(CC)[C@@H]6C[C@@H]6CN6CC[C@]43[C@@H]65)C2)C1
active: HT29 colon 2.2% | A498 renal -7.44%
inactive: HCT-15 colon 11.9% | SNB-75 CNS 50.8% | SNB-19 CNS 30.9% | U251 CNS 10.7% | PC-3 prostate 20.7% | UACC-62 melanoma 35.7% | LOX IMVI melanoma 18.3% | SK-MEL-28 melanoma 68.1% | SK-MEL-2 melanoma 22.4% | EKVX NSCLC 41.1% | SN12C renal 27.6% | UO-31 renal 50% | TK-10 renal 53.5% | ACHN renal 33% | CAKI-1 renal 32.8% | CCRF-CEM leukemia 17.7% | MOLT-4 leukemia 17.1%

CCOc1cc2ncc(C#N)c(Nc3ccc(OCc4cccc(F)c4)c(Cl)c3)c2cc1NC(=O)CC1CCSS1 (centres undefined)
inactive: HCT-15 colon 66.4% | HT29 colon 17.6% | SNB-75 CNS 102% | SNB-19 CNS 81.5% | U251 CNS 55.9% | UACC-62 melanoma 71.6% | SK-MEL-28 melanoma 34.9% | SK-MEL-2 melanoma 25.9% | EKVX NSCLC 27.3% | SN12C renal 46% | UO-31 renal 39.3% | TK-10 renal 38.6% | ACHN renal 59.7% | CAKI-1 renal 43% | A498 renal 64%
active: PC-3 prostate -42.7% | LOX IMVI melanoma -35.3% | CCRF-CEM leukemia 9.64% | MOLT-4 leukemia -25.2%

COc1ccc(-c2n[nH]nc2-c2csc3ccccc23)cc1OC
active: HT29 colon 8.59% | SNB-75 CNS 1.72% | A498 renal 1.02%
inactive: HCT-15 colon 16.4% | SNB-19 CNS 30.4% | U251 CNS 22.1% | PC-3 prostate 27.8% | UACC-62 melanoma 27.7% | LOX IMVI melanoma 24.2% | SK-MEL-28 melanoma 50.2% | SK-MEL-2 melanoma 15% | EKVX NSCLC 45.8% | SN12C renal 34% | UO-31 renal 35.1% | TK-10 renal 53.2% | ACHN renal 37.7% | CAKI-1 renal 23.2% | CCRF-CEM leukemia 22.8% | MOLT-4 leukemia 11%

C=C1C(=O)O[C@H]2[C@H]1CC/C(COC(=O)c1cc3cc(OC)ccc3[nH]1)=C\CC[C@@]1(C)O[C@@H]21
active: HCT-15 colon -43.5% | HT29 colon -83.4% | SNB-75 CNS -68.5% | SNB-19 CNS -64.3% | U251 CNS -97.7% | PC-3 prostate -71.5% | UACC-62 melanoma -90.6% | LOX IMVI melanoma -91% | SK-MEL-28 melanoma -80.8% | SK-MEL-2 melanoma -76.2% | EKVX NSCLC -86.2% | SN12C renal -80.8% | UO-31 renal -95.6% | TK-10 renal -97% | ACHN renal -93.9% | CAKI-1 renal -95.1% | A498 renal -95.3% | CCRF-CEM leukemia -21% | MOLT-4 leukemia -14.6%

CC1=CC(=NN=c2cc(C)n([O-])c(C)c2)C=C(C)[N+]1=O
inactive: HCT-15 colon 94.4% | HT29 colon 74.6% | SNB-75 CNS 64.7% | SNB-19 CNS 103% | U251 CNS 91.2% | PC-3 prostate 91.9% | UACC-62 melanoma 80.3% | LOX IMVI melanoma 41.7% | SK-MEL-28 melanoma 80.8% | SK-MEL-2 melanoma 84.7% | EKVX NSCLC 110% | SN12C renal 92.1% | UO-31 renal 85.7% | TK-10 renal 85.8% | ACHN renal 110% | CAKI-1 renal 98.2% | A498 renal 124% | CCRF-CEM leukemia 91.7% | MOLT-4 leukemia 81.7%

COc1ccc(/C=C/c2nc3ccccc3nc2/C=C/c2ccc(OC)cc2)cc1
inactive: HCT-15 colon 94.5% | HT29 colon 95.1% | SNB-75 CNS 87.8% | SNB-19 CNS 108% | U251 CNS 95.4% | PC-3 prostate 80.3% | UACC-62 melanoma 90% | LOX IMVI melanoma 102% | SK-MEL-28 melanoma 102% | SK-MEL-2 melanoma 101% | EKVX NSCLC 96.2% | SN12C renal 101% | UO-31 renal 84.7% | TK-10 renal 95.8% | ACHN renal 97.6% | CAKI-1 renal 86.4% | A498 renal 83.9% | CCRF-CEM leukemia 98.2% | MOLT-4 leukemia 99.1%

COc1cc(-c2nn(C)nc2-c2cc3ccccc3s2)cc(OC)c1OC
inactive: HCT-15 colon 16.9% | SNB-75 CNS 48.1% | SNB-19 CNS 26.7% | U251 CNS 20.9% | PC-3 prostate 21.9% | UACC-62 melanoma 26% | LOX IMVI melanoma 38.3% | SK-MEL-28 melanoma 57.6% | SK-MEL-2 melanoma 32.9% | EKVX NSCLC 43.6% | SN12C renal 42.3% | UO-31 renal 40.4% | TK-10 renal 65% | ACHN renal 43.2% | CAKI-1 renal 43.6% | CCRF-CEM leukemia 17.5% | MOLT-4 leukemia 11.7%
active: HT29 colon -1.21% | A498 renal 1.32%

CC1=C/C(=C(\c2ccc(N(C)C)cc2)c2ccc([N+](C)(C)C)cc2)C=CC1=[N+](C)C
inactive: HCT-15 colon 95.7% | HT29 colon 36.5% | SNB-75 CNS 80.5% | SNB-19 CNS 77% | U251 CNS 25.7% | PC-3 prostate 72.9% | UACC-62 melanoma 97.6% | LOX IMVI melanoma 69.1% | SK-MEL-28 melanoma 72.3% | SK-MEL-2 melanoma 110% | EKVX NSCLC 54.8% | SN12C renal 50.9% | UO-31 renal 96.1% | TK-10 renal 90% | ACHN renal 78.1% | CAKI-1 renal 99.2% | A498 renal 81.9% | CCRF-CEM leukemia 85.8% | MOLT-4 leukemia 106%

Cc1ccc(-c2onc3c(=O)[nH]nc(-c4ccccc4)c23)cc1
active: HT29 colon -3.08%
inactive: HCT-15 colon 31.7% | SNB-75 CNS 10.1% | SNB-19 CNS 31.3% | U251 CNS 20.3% | PC-3 prostate 25.8% | UACC-62 melanoma 44.8% | LOX IMVI melanoma 37.6% | SK-MEL-28 melanoma 66.9% | SK-MEL-2 melanoma 25.6% | EKVX NSCLC 39% | SN12C renal 37.4% | UO-31 renal 47.7% | TK-10 renal 55% | ACHN renal 56.9% | CAKI-1 renal 33.9% | A498 renal 30% | CCRF-CEM leukemia 20.5% | MOLT-4 leukemia 26%

CC(C)n1c(/C=C/[C@@H](O)C[C@@H](O)CC(=O)O)c(-c2ccc(F)cc2)c2ccccc21
active: LOX IMVI melanoma 5.69% | CAKI-1 renal -42.9% | A498 renal -21.3%
inactive: HCT-15 colon 50.6% | HT29 colon 75.9% | SNB-75 CNS 29.9% | SNB-19 CNS 55.7% | U251 CNS 15.9% | PC-3 prostate 26.5% | UACC-62 melanoma 16.3% | SK-MEL-28 melanoma 72.9% | SK-MEL-2 melanoma 15% | EKVX NSCLC 52.7% | SN12C renal 36.4% | UO-31 renal 44.7% | TK-10 renal 88.7% | ACHN renal 10.3% | CCRF-CEM leukemia 59.8% | MOLT-4 leukemia 60.8%

CCC([N+](=O)[O-])S(=O)(=O)c1ccc(C)cc1 (centres undefined)
inactive: HCT-15 colon 105% | HT29 colon 101% | SNB-75 CNS 85.1% | SNB-19 CNS 94.4% | U251 CNS 100% | PC-3 prostate 101% | UACC-62 melanoma 101% | LOX IMVI melanoma 98.2% | SK-MEL-28 melanoma 112% | SK-MEL-2 melanoma 107% | EKVX NSCLC 110% | SN12C renal 95.3% | UO-31 renal 82% | TK-10 renal 102% | ACHN renal 104% | CAKI-1 renal 80% | A498 renal 103% | CCRF-CEM leukemia 99% | MOLT-4 leukemia 117%

COc1cc(/C=C/c2cc(/C=C/c3ccc(O)c(OC)c3)n(-c3c(C)cccc3C)c(=O)n2)ccc1O
active: HCT-15 colon 8.19% | HT29 colon -37.8% | SNB-75 CNS -12.4% | U251 CNS 2.81% | PC-3 prostate -2.22% | UACC-62 melanoma -11.3% | LOX IMVI melanoma 0.0749% | SK-MEL-28 melanoma 0.867% | SK-MEL-2 melanoma -6.04% | UO-31 renal 1.61% | ACHN renal 6.48% | A498 renal -6.94% | CCRF-CEM leukemia 7.03% | MOLT-4 leukemia 6.55%
inactive: SNB-19 CNS 13.9% | EKVX NSCLC 17.7% | SN12C renal 11.6% | TK-10 renal 27.4% | CAKI-1 renal 17.2%

O=C(/C=C/c1cc(CN2CCOCC2)c(O)c2ncccc12)c1cc(CN2CCOCC2)c(O)c2ncccc12
inactive: HCT-15 colon 16.2% | HT29 colon 16.8% | SNB-75 CNS 32.2% | SNB-19 CNS 20.7% | PC-3 prostate 23.7% | UACC-62 melanoma 10.1% | LOX IMVI melanoma 19.3% | SK-MEL-28 melanoma 37% | SK-MEL-2 melanoma 20.7% | EKVX NSCLC 23.5% | SN12C renal 26.1% | UO-31 renal 11.1% | TK-10 renal 22.1% | CAKI-1 renal 14.1% | A498 renal 32.4% | CCRF-CEM leukemia 26.9% | MOLT-4 leukemia 31.1%
active: U251 CNS 3.35% | ACHN renal 9.19%

— PubChem BioAssay (NCI)
